Assay outcomes: PubChem BioAssay, The Scripps Research Institute Molecular Screening Center
Compounds with a hit are over-represented: about 1.3% of the library has one in this group of screens.
E coli Lon inh: inhibitors of E. coli Lon protease, primary screen, biochemical, fluorescence polarization; P0A9M0; purified E. coli Lon protease; inhibition, % at 7.94 µM; actives 0.42% (n = 360,000); in the data active means inhibition above about 13%, passing the limit was not always enough
Rin1-Abl PPI inh: inhibitors of Rin1-Abl protein binding, primary screen, biochemical, TR-FRET. actives 0.4% (n = 360,000). inhibition, % at 7.35 µM; in the data active means inhibition above about 5%, passing the limit was not always enough
IDE cell activ: human IDE activators in live cells, primary screen, fluorescence polarization, HEK cells, FAbeta-B substrate; Insulin-degrading enzyme (Homo sapiens), P14735; FAbeta-B cleavage; 0% vehicle, 100% cell-free pure enzyme wells; activation, % at 5.96 µM; actives 0.073% (n = 340,000); AID 493087, 2011;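 active means activation above the mean of all tested compounds plus 3 SD, set per screening campaign, cut at about 17% in these data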
PKA-R1A act: activators of PKA-R1A holoenzyme, primary screen, biochemical, fluorescence polarization, Cy5-IP20, bovine R1A, mouse PKAc; cAMP-dependent protein kinase type I-alpha regulatory subunit (Bos taurus) + …; PKA-R1A dissociation; scaled: DMSO 0%, 113 µM cGMP 100%; actives 0.083% (n = 340,000); activation, % at 11.4 µM;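 active means percent activation above the mean of all tested compounds plus 3 SD, cut at about 19% in these data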;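 further: higher means more PKAc released from R1A so a rise in polarization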
PKA-R2B activ: activators of PKA-R2B holoenzyme, primary screen, biochemical, fluorescence polarization, Cy5-IP20, human. PKA-R2B holoenzyme dissociation; R2B truncated from residue 108, S112A mutant; 0% DMSO only, 100% 113 µM cGMP. activation, % at 11.4 µM. actives 0.079% (n = 340,000). AID 504700, 2011;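 active means activation above a cutoff set at the mean over all compounds plus 3 SD, cut at about 18% in these data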;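 further: higher means more holoenzyme dissociation and a rise in polarization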
IDE inh: human IDE inhibitors in live cells, primary screen, fluorescence polarization, HEK cells, FAbetaB substrate; Insulin-degrading enzyme (Homo sapiens), P14735; FAbetaB cleavage; inhibition, % at 5.59 µM; actives 0.41% (n = 320,000);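 active means percent inhibition above the average of all tested compounds plus 3 SD, set per screening campaign, cut at about 16% in these data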;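 further: IDE supplied by intact live HEK cells; FP after avidin binding of uncleaved biotin substrate so inhibition keeps polarization high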
Rin1 Abl conf: Rin1-Abl binding inhibitor retest, confirmation, biochemical, TR-FRET | actives 49% (n = 1,300) | shares compounds with Rin1-Abl PPI inh | AID 602124, 2011 | inhibition, % at 7.35 µM | purified proteins
GFP quencher: GFP fluorescence inhibitors and quenchers, artefact control for Rin1-Abl interaction inhibitor project, biochemical | shares compounds with Rin1-Abl PPI inh | inhibitors/quenchers counterscreen | inhibition, % at 6.75 µM | actives 8.5% (n = 1,300);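 further: ABL1-eGFP fusion protein alone without its partner RIN1-SBP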
Numbers stand for hits; . = inactive; / = no result given. Unless noted, no stated cut-off is given here; in the data, active means inhibition above about 6.5%; inactive means the rest.

SMILES	E coli Lon inh	Rin1-Abl PPI inh	IDE cell activ	PKA-R1A act	PKA-R2B activ	IDE inh	Rin1 Abl conf	GFP quencher
O=C(COC(=O)c1cccnc1)Nc1ccc(F)cc1	.	5.7	.	.	.	.	.	.
O=C(c1cccc(N2C(=O)c3ccccc3C2=O)c1)N1CCCCCC1	.	.	.	.	.	.	/	/
CCOC(=O)c1ccc(NC(=O)CC2COc3ccccc3O2)cc1 (stereo unspecified)	.	.	.	.	.	.	/	/
OC(c1cc(C(F)(F)F)nc2c(Cl)cc(Cl)cc12)C1CCCCN1 (stereo unspecified)	.	.	.	.	.	.	/	/
Oc1ccc(-c2cn3c(n2)SCC3)cc1O	.	26	.	.	.	.	20	15
CCn1cc(/C=N/N=C2\CCC3C4CCc5cc(O)ccc5C4CC[C@]23C)c(C)n1 (stereo partly specified)	.	.	.	.	.	.	/	/
O=C(c1ccccc1)N1CCN(c2ccc(NCc3ccc4c(c3)OCO4)cc2)CC1	.	12	.	.	.	.	12	.
O=C1C(=Cc2ccco2)CCC1=Cc1ccco1	.	12	.	.	.	/	17	29
NC(=O)c1ccc(NC(=O)CN2C(=O)NC3(CCCCCCC3)C2=O)cc1	.	.	.	.	.	.	/	/
COc1ccccc1-n1c(-c2ccc(Cl)cc2)c[nH]c1=S	.	7.5	.	.	.	.	.	.
CCn1c(N2CCN(CC(=O)c3c(C)n(C)c4ccccc34)CC2)nc2c1c(=O)[nH]c(=O)n2C	.	6.4	.	.	.	.	.	.
COc1ccc(NC(=O)NNC(=O)C(O)(c2ccccc2)c2ccccc2)cc1	.	.	.	.	.	.	/	/
CN1CCN(c2ccc(CNC(=O)C3Cc4c(-c5ccc6c(c5)OCO6)ccnc4O3)cc2)CC1 (stereo unspecified)	.	15.1	/	/	/	/	14.1	.
O=C(COc1ccc(Cl)cc1Br)OCC(=O)c1ccc[nH]1	.	8.3	.	.	.	.	.	.
CCCCN(C)C(=O)c1ccc(Nc2nc(C(N)Cc3ccc(C(F)(F)F)cc3)cs2)nc1 (stereo unspecified)	.	8.1	/	/	/	/	.	.
CCOC(=O)C1CCN(Cc2cc(C(C)C)c(O)c(C(C)C)c2)CC1	.	.	.	.	.	.	/	/
NC(=Nc1ccc(Br)cc1)c1ccccc1	.	.	.	.	.	.	/	/
OCC[C@@H]1C[C@@H](O)[C@H](O)[C@@]2(Cc3ccccc3CO2)O1	.	8.9	.	.	.	.	.	.
O=C(OC(C(=O)NCC1CCCO1)c1ccc(F)cc1)c1cccs1 (stereo unspecified)	.	.	.	.	.	.	/	/
O=c1cc(-c2ccc(O)c(O)c2)oc2c(C3O[C@H](CO)[C@@H](O)[C@H](O)[C@H]3O)c(O)cc(O)c12 (stereo partly specified)	.	22	.	.	.	.	37	14
N#C/C(=C\c1ccc(O)c(O)c1)C(=O)Nc1cccc2ncccc12	.	8.7	.	.	.	.	13	14
Cc1ccc(CNc2nnnn2C)cc1	.	.	.	.	.	.	/	/
CC(=O)Nc1c2c3c(cccc3n(C)c1=O)C(=O)c1ccccc1-2	.	.	.	.	.	.	/	/
COc1cc(S(=O)(=O)N(Cc2ccc(C)cc2)C2CCCCC2)ccc1-n1cnnn1	.	.	.	.	.	.	/	/
O=C(CCN1CCN(c2ccccc2)CC1)N/N=C/c1ccc(O)c(O)c1O	.	19	.	.	.	/	51	13
